Experimental data as given in the supplement of paper PMC3545927.
The other results are listed elsewhere or left out. No count for the full screen is at hand.

B1: HC1171 (peptide)
chain: CAVDGIMHTRAGNASASA
B2: FS-1739 (peptide)
chain: CARLHRFWEGAGNASASA
B3: FS-59 (peptide)
chain: CALTQRTARAAGNASASA
B4: HC1331 (peptide)
chain: CASTALAELAAGNASASA
B5: HC232 (peptide)
chain: CAPLGGAARAAGNASASA
B6: FS-1287 (peptide)
chain: CASTARLARAAGNASASA
B7: FS-973 (peptide)
chain: CAALSRVRRAAGNASASA
B8: HC2563 (peptide)
chain: CASTPCSAHAAGNASASA
B9: FS-1510 (peptide)
chain: CAALSRTARAAGNASASA
B10: HC254 (peptide)
chain: CAVPASAYQVAGNASASA
B11: HC2185 (peptide)
chain: CAEVLTSTWVAGNASASA
B12: HC2581 (peptide)
chain: CASTPCSAHNAGNASASA
B13: FS-198 (peptide)
chain: CASTARIRRNAGNASASA
B14: FS-294 (peptide)
chain: CASHSRVRRAAGNASASA
B15: FS-115 (peptide)
chain: CAALGRKARAAGNASASA
B16: HC865 (peptide)
chain: CAALGINAVAAGNASASA
B17: FS-662 (peptide)
chain: CAHIARALRNAGNASASA
B18: HC1013 (peptide)
chain: CAFDEMEECSAGNASASA
B19: FS-1511 (peptide)
chain: CAAQAREKRFAGNASASA
B20: FS-2956 (peptide)
chain: CARIVRSLMPAGNASASA
B21: FS-711 (peptide)
chain: CARQERNKRFAGNASASA
B22: FS-1955 (peptide)
chain: CARHLRSKVTAGNASASA
B23: FS-439 (peptide)
chain: CAHIFRKRRPAGNASASA
B24: FS-2420 (peptide)
chain: CARHLRSLEPAGNASASA
B25: FS-1730 (peptide)
chain: CARKNRSHIPAGNASASA
B26: FS-2004 (peptide)
chain: CAREHRSGEPAGNASASA
B27: HC2412 (peptide)
chain: CAEVPCHRPEAGNASASA
B28: HC2344 (peptide)
chain: CAEVICHRPSAGNASASA
B29: HC1825 (peptide)
chain: CALTPCSGSWAGNASASA
B30: FS-493 (peptide)
chain: CARQNREKRFAGNASASA
B31: HC1206 (peptide)
chain: CAVEIRQVGDAGNASASA
B32: FS-1715 (peptide)
chain: CARHLREVGDAGNASASA
B33: HC1222 (peptide)
chain: CATELDGVRLAGNASASA
B34: FS-1714 (peptide)
chain: CARHKRGRGDAGNASASA
B35: FS-1916 (peptide)
chain: CARQNRSVRLAGNASASA
B36: FS-3040 (peptide)
chain: CARQNRGFRAAGNASASA
B37: FS-956 (peptide)
chain: CARQNRWKRQAGNASASA
B38: HC829 (peptide)
chain: CAETAGARLVAGNASASA
B39: HC568 (peptide)
chain: CAAASCGGVVAGNASASA
B40: HC2081 (peptide)
chain: CAVVCCSMNYAGNASASA
B41: HC381 (peptide)
chain: CALFYHHKFNAGNASASA
B42: FS-2940 (peptide)
chain: CARHLRNVYAAGNASASA
B43: FS-2939 (peptide)
chain: CARHLRANMTAGNASASA
B44: FS-706 (peptide)
chain: CARHLREKRFAGNASASA

Target: furin, P09958
Test: furin cleavage Z-score vs untreated control; higher = more cleavage, active = 3.5 or more, inactive = 1 or less, 8 variable residues between constant flanks
Procedure, shortened: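 Reactions of 0.01 ml ran for 7.5, 15 or 30 min in 50 mM HEPES pH 7.5 with CaCl2 and NaCl, at 1:10 enzyme:substrate. In them, purified furin acted on bead-held 8-mer peptides fused to a cDNA oligonucleotide. The cleavage Z-score was obtained by lowess-adjusting log sequencing counts of released DNA against furin-free reactions and scaling by median absolute deviation.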

Chain of furin, P09958 (P09958 whole entry): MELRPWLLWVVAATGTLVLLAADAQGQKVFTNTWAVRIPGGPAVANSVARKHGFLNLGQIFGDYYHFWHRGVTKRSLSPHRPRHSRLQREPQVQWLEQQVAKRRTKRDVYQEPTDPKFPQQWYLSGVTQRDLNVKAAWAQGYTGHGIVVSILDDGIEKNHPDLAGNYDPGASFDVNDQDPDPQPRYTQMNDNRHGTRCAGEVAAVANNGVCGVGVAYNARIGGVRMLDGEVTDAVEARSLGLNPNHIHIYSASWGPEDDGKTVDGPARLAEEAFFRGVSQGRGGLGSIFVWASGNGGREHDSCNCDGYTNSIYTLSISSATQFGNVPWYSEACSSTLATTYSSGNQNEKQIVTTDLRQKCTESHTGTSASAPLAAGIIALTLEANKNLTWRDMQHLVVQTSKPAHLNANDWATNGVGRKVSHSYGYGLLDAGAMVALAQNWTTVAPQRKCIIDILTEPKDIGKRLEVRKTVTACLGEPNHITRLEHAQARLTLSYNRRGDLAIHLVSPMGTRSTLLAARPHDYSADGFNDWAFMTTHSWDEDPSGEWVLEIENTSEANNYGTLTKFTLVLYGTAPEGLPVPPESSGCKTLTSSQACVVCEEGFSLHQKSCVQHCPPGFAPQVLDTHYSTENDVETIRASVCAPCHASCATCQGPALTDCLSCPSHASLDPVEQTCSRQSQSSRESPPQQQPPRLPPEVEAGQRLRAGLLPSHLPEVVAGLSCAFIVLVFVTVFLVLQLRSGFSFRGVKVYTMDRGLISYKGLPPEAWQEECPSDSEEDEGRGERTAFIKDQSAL

Row | Sequence | furin cleavage Z-score (7.5 min) | furin cleavage Z-score (15 min) | furin cleavage Z-score (30 min)
1 | B1 | 1.01 | -0.806 (inactive) | 1.2
2 | B2 | 1.61 | -1.73 (inactive) | 0.551 (inactive)
3 | B3 | 6.17 (active) | 5.48 (active) | 5.53 (active)
4 | B4 | -1.46 (inactive) | -0.668 (inactive) | 0.259 (inactive)
5 | B5 | -0.625 (inactive) | -0.427 (inactive) | -0.526 (inactive)
6 | B6 | 5.91 (active) | 8.42 (active) | 8.27 (active)
7 | B7 | 8.87 (active) | 9.48 (active) | 6.93 (active)
8 | B8 | 1.54 | 0.374 (inactive) | -0.524 (inactive)
9 | B9 | 8.19 (active) | 7.7 (active) | 6.47 (active)
10 | B10 | 0.602 (inactive) | -1.58 (inactive) | -0.419 (inactive)
11 | B11 | 0.631 (inactive) | -0.524 (inactive) | 0.492 (inactive)
12 | B12 | -0.0473 (inactive) | 1.28 | -0.895 (inactive)
13 | B13 | 11.3 (active) | 11.2 (active) | 10.4 (active)
14 | B14 | 11.4 (active) | 9.7 (active) | 7.37 (active)
15 | B15 | 6.64 (active) | 6.76 (active) | 5.64 (active)
16 | B16 | 0.253 (inactive) | 0.918 (inactive) | -1.14 (inactive)
17 | B17 | 0.331 (inactive) | 1.47 | 0.623 (inactive)
18 | B18 | 0.602 (inactive) | 0.715 (inactive) | 0.322 (inactive)
19 | B19 | 6.88 (active) | 8.08 (active) | 8.04 (active)
20 | B20 | 6.15 (active) | 8.67 (active) | 10.9 (active)
21 | B21 | 8.02 (active) | 9.31 (active) | 10.8 (active)
22 | B22 | -0.109 (inactive) | -0.365 (inactive) | 0.464 (inactive)

Row | Sequence | furin cleavage Z-score (7.5 min) | furin cleavage Z-score (15 min) | furin cleavage Z-score (30 min)
23 | B23 | -0.371 (inactive) | -0.427 (inactive) | -0.596 (inactive)
24 | B24 | 5.02 (active) | 6.47 (active) | 5.66 (active)
25 | B25 | 0.266 (inactive) | -0.138 (inactive) | -0.417 (inactive)
26 | B26 | -1.1 (inactive) | -0.712 (inactive) | -1.7 (inactive)
27 | B27 | 1.1 | 0.551 (inactive) | -0.217 (inactive)
28 | B28 | -0.36 (inactive) | -0.916 (inactive) | 1.17
29 | B29 | -0.28 (inactive) | -0.817 (inactive) | -0.734 (inactive)
30 | B30 | 8.07 (active) | 9.73 (active) | 9.9 (active)
31 | B31 | -0.56 (inactive) | -1.09 (inactive) | -1.86 (inactive)
32 | B32 | 2.58 | 3.76 (active) | 3.94 (active)
33 | B33 | -1.97 (inactive) | -0.317 (inactive) | -1.04 (inactive)
34 | B34 | 0.301 (inactive) | 2.2 | 1.5
35 | B35 | 2.12 | 3.53 (active) | 4 (active)
36 | B36 | -0.161 (inactive) | 0.266 (inactive) | 0.111 (inactive)
37 | B37 | 13.6 (active) | 16.1 (active) | 9.49 (active)
38 | B38 | 1.45 | 1.12 | -1.04 (inactive)
39 | B39 | -0.496 (inactive) | -0.825 (inactive) | 0.0661 (inactive)
40 | B40 | -0.198 (inactive) | -1.19 (inactive) | -1.03 (inactive)
41 | B41 | -0.625 (inactive) | -2.1 (inactive) | -0.731 (inactive)
42 | B42 | 0.638 (inactive) | -0.594 (inactive) | 1.3
43 | B43 | -0.54 (inactive) | -1.02 (inactive) | -1.63 (inactive)
44 | B44 | 6.75 (active) | 9.12 (active) | 10.1 (active)
